Laboratory results as given in PubChem BioAssay AID504660 (National Center for Advancing Translational Sciences (NCATS), 2011).
Values joined by “and” are separate entries in the source; they are usually repeats but may differ in a detail not shown here. Equal entries are not always repeated. Out of some 360,000 compounds screened, about 3,700 (1%) were called active. No stated cut-off is given here; in the data, active means activation above about 30%; inactive means the rest. The full list was thinned out, with actives kept by preference.

Each molecule was assayed against D(1A) dopamine receptor (Homo sapiens) (UniProt P21728) (assay: Allosteric Agonists of the Human D1 Dopamine Receptor: qHTS). Details: HEK293 T-REx D1 cells, calcium flux, agonist mode; at 2 µM; hits give high values.
Chain of D(1A) dopamine receptor (Homo sapiens) (P21728 whole entry, looked up): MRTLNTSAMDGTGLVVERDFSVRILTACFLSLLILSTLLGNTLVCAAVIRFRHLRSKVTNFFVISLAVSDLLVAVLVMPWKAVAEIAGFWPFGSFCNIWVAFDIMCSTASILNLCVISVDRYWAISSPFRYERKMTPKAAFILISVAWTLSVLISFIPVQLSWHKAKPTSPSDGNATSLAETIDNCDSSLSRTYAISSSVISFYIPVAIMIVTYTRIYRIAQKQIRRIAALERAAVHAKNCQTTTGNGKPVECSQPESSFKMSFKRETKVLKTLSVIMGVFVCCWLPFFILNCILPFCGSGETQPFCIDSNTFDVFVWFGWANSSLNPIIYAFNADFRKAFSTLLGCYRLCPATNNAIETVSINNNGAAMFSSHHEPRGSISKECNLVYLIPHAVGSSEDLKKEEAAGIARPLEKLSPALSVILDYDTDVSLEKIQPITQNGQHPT
In short: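 Inducible HEK293 T-REx D1 cells, force-coupled to calcium signalling, were plated at 4000 cells/well with tetracycline and held overnight at 30 C. After no-wash calcium dye loading, compound-evoked calcium rise over 180 s flagged agonists.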
Further: 0% is about no effect.

SMILES	activation
O=C(NCCCN1CCOCC1)c1cc(-c2ccccc2F)no1	2.58% (inactive)
Nc1ccccc1Sc1cc(Cl)nnc1Cl	0.62% (inactive)
CCOc1cccc2cc(-c3cn4c(n3)sc3cc(C)ccc34)c(=O)oc12	0.779% (inactive)
COCCn1cnc2c1c(=O)n(CC(=O)NN)c(=O)n2Cc1ccccc1	1.04% (inactive)
Cc1c(CCO)sc[n+]1CC(=O)OC12CC3CC(CC(C3)C1)C2	2.73% (inactive)
Cc1cc(C)c2sc(NC(=O)c3ccc(S(=O)(=O)N4CCCC4)cc3)nc2c1	-0.497% (inactive)
Cc1ccc(OCCNC(=O)CCNS(=O)(=O)c2ccc(Br)cc2)cc1	74% (active)
Cc1ccc(N(C)C(=O)C2CCN(S(=O)(=O)c3ccc4c(c3)CCCN4C(=O)C3CCC3)CC2)cc1	5.77% (inactive)
O=C(NCCCc1ccccc1)c1ccc2c(c1)sc1nc(-c3ccc(F)cc3)cn12	1.38% (inactive)
C=CCn1c(=N)n(CC(O)COc2ccc(OC)cc2)c2ccccc21 (stereo unspecified)	40.4% (active)
Cc1ccc(C)n1-c1nnc(N2CCC(C(=O)NCc3ccc(F)cc3)CC2)s1	2.04% (inactive)
Cc1cccc(C)c1Nc1c(-c2ccccc2O)nc2ncccn12	-0.792% (inactive) and 1.73% (inactive)
COc1cccc(C(=O)c2sc3nc(-c4ccccc4)cc(C(F)(F)F)c3c2N)c1	171% (active)
CCC(Oc1ccccc1)C(=O)NCc1cccnc1 (stereo unspecified)	1.93% (inactive)
COCCNc1nc(N)c([N+](=O)[O-])c(N2CCCCCC2)n1	2.99% (inactive)
CN(C)CCCN(C(=O)c1ccc(S(=O)(=O)N2CCCCCC2)cc1)c1nc2ccc(Br)cc2s1	42.8% (active)
COc1ccc(NC(=O)CCN2CCN(CCO)CC2)cc1	1.35% (inactive)
COc1ccc2cc(-c3nc(Cl)c4c5c(sc4n3)CC(C)CC5)c(=O)oc2c1 (stereo unspecified)	8.22% (inactive)
CC1(c2ccc3ccccc3c2)NC(=O)N(CC(N)=O)C1=O (stereo unspecified)	3.93% (inactive)
Cc1c(NC(=S)NCc2ccc(F)cc2)cccc1[N+](=O)[O-]	31.7% (active)
Cc1ccc(NC(=O)Cc2ccc(NC(=O)N3CCCCc4ccccc43)cc2)cc1	4.12% (inactive)
COC(=O)c1ccccc1NC(=O)CN(Cc1ccc(Cl)cc1)S(C)(=O)=O	3.99% (inactive)

SMILES	activation
Cc1cccc(NC(=O)Cn2c(C(F)(F)F)nc3ccccc32)c1C	2.74% (inactive)
C/C(N)=C(/C#N)C(=O)COC(=O)C1=NN(c2ccccc2)C(=O)CC1	2.53% (inactive)
CCc1cccc(C)c1Nc1c(-c2ccc(N(C)C)cc2)nc2ncccn12	51.7% (active)
O=C(Nc1cccc2cccnc12)C(F)(F)F	0.559% (inactive)
Cc1ccc(NC(=O)c2ccc(CN3CC(=O)N4CCCCC4C3=O)cc2)c(Cl)c1 (stereo unspecified)	1.1% (inactive)
COc1cccc(N2C(=O)CN(Cc3ccccc3)C2=S)c1	2.26% (inactive)
COc1ccc(N2CCN(C(=O)CSCc3nc(-c4ccccc4Cl)oc3C)CC2)cc1	7.67% (inactive)
CCN(CC)CCN(C(=O)c1ccc(N2C(=O)CCC2=O)cc1)c1nc2cc3c(cc2s1)OCO3	5.63% (inactive)
CCOc1ccc(CN2CCCN(C)CC2)cc1	1.05% (inactive)
CS(=O)(=O)c1ccc(-c2nnc(NC(=O)c3ccc4c(c3)OCCO4)o2)cc1	2.14% (inactive)
COc1ccc(CN2CCC(n3nccc3NC(=O)CCCc3ccccc3)CC2)cc1C	37.7% (active)
COc1ccc(C(CNCC(=O)Nc2ccccc2F)N(C)C)cc1 (stereo unspecified)	0.114% (inactive)
CN(C(=O)CSc1nnnn1-c1ccccc1)C1CCCCC1	0.493% (inactive)
CCn1cc(C(=O)OCC(=O)Nc2cc(C)cc(C)c2)c(=O)c2ccc(C)nc21	-2.27% (inactive)
COc1cc(OC)c(-n2cc(-c3ccc(Cl)cc3)[nH]c2=O)cc1Cl	87.1% (active)
O=C(Cn1cnc2c(oc3ccccc32)c1=O)Nc1ccc(OC(F)(F)F)cc1	26.6% (inactive)
COCCCNC(=O)c1c(NC(=O)c2cc(=O)c3cc(C)c(C)cc3o2)sc2c1CCCC2	-1.72% (inactive)
COc1ccc(C(=O)C2CCCN(Cc3cccn3-c3ccccn3)C2)c(C)c1 (stereo unspecified)	34% (active)
COc1cc(OC)cc(C(=O)N[C@H](C(=O)OCC(=O)NC(C)c2ccccc2)C(C)C)c1 (stereo partly specified)	119% (active)
CCc1ccccc1N1C(=O)CN(S(=O)(=O)CC)CC1(C)C(=O)NC1CCCCC1 (stereo unspecified)	0.155% (inactive)
COc1ccccc1NC(=O)c1sc2nc(C)c(C(=O)Nc3ccc(Cl)cc3)c(-c3ccc(Br)cc3)c2c1N	48.4% (active)
CCc1ccc(NC(=O)Cn2c(=O)n(CCC(=O)NCc3ccc4c(c3)OCO4)c(=O)c3ccccc32)cc1	-0.957% (inactive)

SMILES	activation
COc1cccc(Cn2c(SCc3ccc(C(=O)N4CCCCC4)cc3)nc3ccncc32)c1	-0.712% (inactive)
CCCC12CN3CC(C)(CN(C1)C3c1ccccc1Cl)C2=O (stereo unspecified)	-0.996% (inactive)
Cc1ccc(NC(=O)CN2C(=O)NC(C)(c3ccc(Cl)cc3)C2=O)c(Br)c1 (stereo unspecified)	37.2% (active)
CC(CCc1ccccc1)NC(=O)COC(=O)c1ccc(F)cc1 (stereo unspecified)	10.8% (inactive)
O=C(CCNS(=O)(=O)c1ccccc1)NCCSc1ccc(Br)cc1	11.3% (inactive)
NC(=O)C1=C[C@@H](c2csc3ccccc23)C[C@@H](OCc2ccc(CO)cc2)O1	11.8% (inactive)
COC(=O)c1scc(-c2ccccc2)c1S(=O)(=O)Nc1ccccc1	3.73% (inactive)
O=C(Nc1nccs1)C1CCCN1S(=O)(=O)c1cccc2cccnc12 (stereo unspecified)	0.517% (inactive)
COc1c(F)c(F)c(C(=O)O)c(Nc2ccccc2C)c1F	1.04% (inactive)
Cc1ccc(S(=O)(=O)N2CCCCC2)cc1NC(=O)c1cccnc1	4.22% (inactive)
CCCn1c(C)cc(/C=C(\C#N)C(=O)OCC(=O)N(C)c2c(N)n(Cc3ccccc3)c(=O)[nH]c2=O)c1C	1.98% (inactive)
COc1cc(CN2CCC(n3nccc3NC(=O)CCCc3ccccc3)CC2)ccc1O	0.415% (inactive)
COc1ccccc1-c1noc(CSc2nnc(-c3ccccc3)n2-c2ccc(C)c(C)c2)n1	0.886% (inactive)
COc1ccc(C(CCNCc2ccccc2F)c2ccc(F)cc2)cc1 (stereo unspecified)	41.1% (active)
Cc1ccccc1-n1c(C)cc(/C=N/NC(=O)c2ccc(CN3CCOCC3)cc2)c1C	9.59% (inactive)
Cc1ccc2nc(COc3cccc(NC(=O)c4ccccc4Cl)c3)cc(=O)n2c1	0.0743% (inactive)
CCCn1c2ccccc2c2cnn(CC(=O)NCC3CCN(Cc4ccc(C)cc4)CC3)c(=O)c21	32% (active)
CCc1nccn1S(=O)(=O)c1cc(Br)ccc1Br	-0.03% (inactive)
Cc1ccc2nc(N3C(=O)C(O)=C(C(=O)c4ccco4)C3c3cccc(O)c3)sc2c1 (stereo unspecified)	7.96% (inactive)
O=C(NC(=S)N1CCc2ccccc21)c1ccco1	1.7% (inactive)
COc1cccc(C(=O)NC(=O)Nc2nc(C)cc(C(F)(F)F)n2)c1	2.89% (inactive)
Cc1nn(C)cc1N1C(=O)c2cccc3c(N)ccc(c23)C1=O	244% (active)

SMILES	activation
O=C(Cc1nc2ccccc2[nH]c1=O)c1ccc(Cl)cc1	69.4% (active)
COc1ccc(C(=O)CSc2n[nH]c(N)n2)cc1	-2.12% (inactive)
N#C/C(=C/c1ccc(N2CCCCC2)o1)C(=O)NCCc1c[nH]c2ccccc12	78.8% (active)
Cc1ccc(Nc2nc(CSc3nnnn3-c3ccccc3)cc(=O)[nH]2)cc1	0.0289% (inactive)
O=C(NC1CC(=O)N(c2ccc(F)cc2)C1)c1cccs1 (stereo unspecified)	1.75% (inactive)
COc1ccc(CNC(=O)c2ccc(NC(=O)N3CC4CCCN4c4ccccc43)cc2)cc1 (stereo unspecified)	0.101% (inactive)
Cn1c(=O)c2c(nc(SCC(=O)Nc3ccc(F)cc3)n2Cc2ccc(Cl)cc2)n(C)c1=O	-0.966% (inactive)
CCNS(=O)(=O)c1cc(-c2nnc(Nc3cccc(C(F)(F)F)c3)c3ccccc23)ccc1C	4.19% (inactive)
COc1ccccc1CNC(=O)c1ccc(CS(=O)(=O)c2ccccc2)o1	30.2% (active)
COc1ccc(CCNC(=O)C2CCCN(Cc3nc(-c4cccc(Cl)c4)oc3C)C2)cc1OC (stereo unspecified)	19.6% (inactive)
COc1ccc(S(=O)(=O)c2c(Nc3cccc(Cl)c3)sc(C(=O)c3ccccc3)c2N)cc1	75.8% (active)
Cc1ccc2sc(N(Cc3cccnc3)C(=O)C3COc4ccccc4O3)nc2c1C (stereo unspecified)	20.1% (inactive)
COc1ccc(OCCCn2cccc2/C=C2/C(=N)N3OC(C)=CC3=NC2=O)cc1	1.18% (inactive)
Fc1cccc(-n2ncc3c2ncn2nc(-c4ccccc4Cl)nc32)c1	-0.538% (inactive)
CCc1ccccc1NC(=O)N1CCN(C(=O)c2nsc3ccccc23)CC1	2.7% (inactive)
COCC(C)NS(=O)(=O)c1ccc(N2CCCCS2(=O)=O)cc1 (stereo unspecified)	3.35% (inactive)
O=C(NNC(=S)NC(=O)c1cn(-c2ccccc2)nc1-c1ccccc1)c1ccncc1	6.27% (inactive)
CCCn1c(=N)n(CC(O)COc2ccccc2OC)c2ccccc21 (stereo unspecified)	-0.594% (inactive)
COc1ccc(N(CC(=O)NCCc2ccc(Cl)cc2)S(=O)(=O)c2c(C)nn(C)c2C)cc1	0.495% (inactive)
COc1ccc(-c2nc3sc(CCNC(=O)C(C)(C)C)c(C)n3n2)cc1	3.98% (inactive)
